Screening data as filed in PubChem.
Mcl1-Bid inh = Mcl-1/Bid interaction inhibition; Q07820; TR-FRET Mcl-1/Bid-Dy647 peptide binding, 1536-well; inhibition, % at 21.7 µM; 220,000 compounds, 0.97% hits; AID 1021;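 active means compounds that cut the binding signal by more than half at the single screening dose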;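 further: His-tagged Mcl-1 with europium anti-His antibody binding Bid BH3 peptide; 0% = Mcl-1 plus peptide wells and 100% = peptide-only wells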
Target sequence (Q07820 whole entry, looked up): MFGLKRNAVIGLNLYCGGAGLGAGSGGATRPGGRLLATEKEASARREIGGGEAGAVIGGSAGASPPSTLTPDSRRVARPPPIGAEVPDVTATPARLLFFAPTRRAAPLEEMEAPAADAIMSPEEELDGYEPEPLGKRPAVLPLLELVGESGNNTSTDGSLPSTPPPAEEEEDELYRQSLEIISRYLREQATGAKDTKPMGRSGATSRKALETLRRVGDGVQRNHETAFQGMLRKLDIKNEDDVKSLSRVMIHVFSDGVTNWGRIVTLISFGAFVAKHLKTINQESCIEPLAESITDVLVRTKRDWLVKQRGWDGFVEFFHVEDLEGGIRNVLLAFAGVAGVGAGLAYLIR
Bim-Mcl-1 = disrupts Bim peptide binding to human Mcl-1; Q07820; Bead-based flow cytometry, Bim peptide-Mcl-1 binding; inhibition, % at 10 µM; 190,000 compounds, 0.1% hits; AID 1009; in the data active means inhibition above about 40%;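 further: 0% = no compound tracer wells and 100% = peptide blocker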
Bcl-xL primary = Bcl-xL (human) inhibition; Q07817; GST-Bcl-xL / FITC-Bim BH3 peptide fluorescence polarization; inhibition, % at 10.9 µM; 320,000 compounds, 0.7% hits;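 active means inhibition above the mean of all tested compounds plus 3 SD, cutoff set per campaign, cut at about 30% in these data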;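 further: 0% = DMSO wells and 100% = unlabeled Bim-BH3 peptide competitor; inhibitors lower millipolarization by displacing the labeled peptide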
Target sequence (Q07817 whole entry, looked up): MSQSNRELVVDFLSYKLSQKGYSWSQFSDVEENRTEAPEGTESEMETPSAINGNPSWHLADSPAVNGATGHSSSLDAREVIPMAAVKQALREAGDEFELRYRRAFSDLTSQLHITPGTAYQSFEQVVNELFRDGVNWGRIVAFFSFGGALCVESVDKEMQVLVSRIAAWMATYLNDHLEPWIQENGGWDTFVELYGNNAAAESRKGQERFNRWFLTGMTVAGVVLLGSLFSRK
Mcl1 Noxa PPI = Mcl-1/Noxa interaction inhibition; Q07820; inhibition, % at 21.7 µM; 220,000 compounds, 1.5% hits; TR-FRET Mcl-1/Noxa peptide binding, 2 h; AID 1022;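 active means compounds that cut the protein-peptide binding signal by more than 50% relative to plate controls in a single-dose test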;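 further: His-tagged Mcl-1 with rhodamine Noxa BH3 peptide and terbium anti-His antibody; 0% = Mcl-1 plus Noxa peptide wells and 100% = peptide-only wells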
MCL1 BIM primary = MCL1-BIM-BH3 interaction inhibition (human); Q07820; GST-MCL1 / FITC-Bim-BH3 fluorescence polarization; inhibition, % at 10.9 µM; 320,000 compounds, 0.68% hits;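 active means inhibition above the mean inhibition of all tested compounds plus 3 SD, set per campaign, cut at about 40% in these data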;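 further: 0% = DMSO wells and 100% = unlabeled Bim-BH3 peptide control; higher means more loss of mP so more displacement of Bim peptide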
GLD-1 RNA inh = GLD-1-TGE RNA interaction inhibition (C. elegans); Q17339; purified GLD-1 + fluorescein TGE RNA, fluorescence polarization; inhibition, % at 5.96 µM; 320,000 compounds, 0.44% hits; AID 2280;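 active means percent inhibition above a per-plate cutoff, the plate mean of test compounds plus 3 SD, cut at about 30% in these data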;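 further: 0% = DMSO wells with GLD-1 and probe and 100% = wells lacking GLD-1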
* = called active by the depositor; . = not tested or not shown. An excerpt weighted towards active compounds, which were near 2.3% of everything screened.

SMILES	Mcl1-Bid inh	Bim-Mcl-1	Bcl-xL primary	Mcl1 Noxa PPI	MCL1 BIM primary	GLD-1 RNA inh
Nc1ccc(C2=Nc3cccc4cccc(c34)N2)cc1	10	3	.	77*	.	.
CC1=CC(=C2C(=O)c3ccccc3C2=O)C=C(C)N1Cc1ccco1	-18	4	8	64*	14	-2
CC1CCCCC1NC(=O)CC1Oc2ccccc2NC1=O (stereo unspecified)	52*	.	-4	-16	-10	-12
CCOC(=O)c1[nH]c(C)c(C(=O)OCC(=O)N2CC(=O)Nc3ccccc32)c1C	-6	-2	6	2	-12	2
C=CC[C@]12CCc3sccc3C1N(c1ccc(C(=O)OCC)cc1)C2=O (stereo partly specified)	.	.	-3	.	3	4
CCOc1ccc(NC(c2ccccn2)c2oc(CO)cc(=O)c2O)cc1 (stereo unspecified)	-73	-4	23	63*	28	24
Cc1ccc(-c2cc(C(=O)NC3=NCCS3)c3cc(Br)ccc3n2)o1	51*	8	13	102*	24	-1
N#Cc1cc(NC(=O)c2ccc(F)cc2)c(=O)n2c1[nH]c1ccccc12	-33	2	-3	61*	-7	-13
Cc1nnc(SCc2cc(=O)oc3cc(O)ccc23)n1Cc1ccccc1	-12	-3	0	13	-3	4
COc1cccc(C2Nc3c(F)cc(Br)cc3C3C=CCC32)c1OC (stereo unspecified)	-11	5	3	-6	4	3
CCN(CC)C(=O)Oc1ccc2oc(=O)cc(-c3cc4cccc(OC)c4o3)c2c1	.	.	5	.	4	9
N#C/C(=C/c1ccc(-c2cc([N+](=O)[O-])ccc2Cl)o1)C(N)=O	57*	.	8	70*	28	-6
Oc1[nH]c2ccccc2c1N=Nc1nc2ccccc2s1	59*	-2	16	84*	28	1
NC1CCN(c2c(F)cc3c(=O)c(C(=O)O)cn(C4CC4)c3c2Cl)C1 (stereo unspecified)	63*	.	-1	-37	-12	4
N#Cc1c2ccccc2nc2ccccc12	-5	.	37*	26	7	6
Cc1ccc(S(=O)(=O)C(CCC(=O)N2CCOCC2)S(=O)(=O)c2ccc(C)cc2)cc1	-15	1	7	100*	12	3
Oc1ccc(/C=N/NC(=S)Nc2cccnc2)cc1O	-58	-2	14	59*	47*	-1
O=C(NC(=S)Nc1ccccc1)c1cncc(C#Cc2ccccc2)c1	-2	.	2	-6	0	-8
Cc1cc(Cl)ccc1C(=O)C1CCCN(C(=O)c2cccc(N3CCCC3=O)c2)C1 (stereo unspecified)	.	.	3	.	-5	3
CCOc1ccc(-n2c(Cc3cc(=O)[nH]c(=O)[nH]3)nnc2SCC(=O)OC)cc1	-20	2	6	-13	4	7
CCOc1ccc(N(CC(=O)Nc2ccc(OC)cc2OC)S(=O)(=O)c2c(C)[nH]c(=O)[nH]c2=O)cc1	.	.	12	.	0	8
Cc1ccccc1NC(=O)/C=C/c1ccc([N+](=O)[O-])s1	52*	-6	2	14	0	-1
OCCc1ccc(O)c(-n2nc3ccccc3n2)c1	.	.	8	.	11	2
O=Cc1ccc(-c2nc3ccccc3s2)o1	-19	2	-2	-11	-13	0
COc1ccc(C(=O)Nc2cccc(-c3cc4ccccc4oc3=O)c2)cc1[N+](=O)[O-]	87*	-1	2	56*	10	6
SMILES	Mcl1-Bid inh	Bim-Mcl-1	Bcl-xL primary	Mcl1 Noxa PPI	MCL1 BIM primary	GLD-1 RNA inh
Cc1onc(-c2ccccc2)c1C(=O)N1CCN(c2ccccc2F)CC1	.	.	3	.	-1	0
CN(CCOc1ccc(Cl)c(Cl)c1)Cc1ccccc1	.	.	6	.	7	6
Cc1cc(NC(=O)C(C)SCC(=O)N(C)Cc2ccccc2F)no1 (stereo unspecified)	.	.	4	.	3	6
CN(C)CCN(C(=O)c1ccccc1Cl)c1nc2c(Cl)cccc2s1	57*	-4	7	-7	0	5
CC(=O)n1c2ccccc2c2ccccc21	-10	-1	0	-12	5	3
COC(=O)CSc1nnc(CNc2nc(-c3ccccc3)cs2)n1C	-17	-1	2	-12	0	-3
Cc1cc(C)nc(NC(=O)c2c(-c3c(Cl)cccc3Cl)noc2C)n1	-24	-3	-2	-10	3	-6
Cc1ccccc1CN1CCN(S(=O)(=O)c2ccc(F)cc2)CC1	60*	1	1	5	11	0
O=C(Cn1ccc(NC(=O)OCc2ccccc2)nc1=O)NCCCn1ccnc1	.	.	-2	.	-5	0
CCCN(CC(=O)Nc1ccccc1OC)C(=O)c1ccc(COc2ccccc2)o1	.	.	3	.	0	-1
CCC(C)NC(=O)CSc1nc2cc3c(cc2c(=O)n1Cc1ccco1)OCO3 (stereo unspecified)	54*	1	.	-27	.	.
O=C(Nc1n[nH]c(C(F)(F)F)n1)C1CC1	-4	43*	-1	4	5	6
O=[N+]([O-])c1cc(CN2CCN(c3cccc(C(F)(F)F)c3)CC2)c2cccnc2c1O	-3	0	3	-13	10	-8
CSc1ccc(S(=O)(=O)N2CCC(C(=O)Nc3ccc(C(N)=O)cc3)CC2)cc1	.	.	1	.	1	2
Cn1c(=O)c2c(nc(Cc3ccc(N)cc3)n2C)n(C)c1=O	98*	.	-4	12	-4	6
CCOC(=O)c1[nH]c2ccc(Cl)cc2c1NC(=O)/C=C/c1ccc2c(c1)OCO2	-21	-3	0	23	-1	0
COc1cc(Cl)ccc1OCc1cc(C(=O)NC2CCc3ccccc32)no1 (stereo unspecified)	.	.	4	.	5	-5
COc1ccc(C(=O)Nc2ccnn2C2CCN(Cc3ccccn3)CC2)cc1	.	.	18	.	21	4
CCCCC1=CC2=C(c3ccco3)C(=O)C(C)(OC(=O)c3ccc(OC)cc3)C(=O)C2=CN1CC1CC1 (stereo unspecified)	-137	.	18	22	13	14
CCOc1ccc(S(=O)(=O)c2cn(C)c3cc(OC)c(OC)cc3c2=O)cc1	.	.	12	.	3	2
Cc1cc(/C=N/NC(=O)c2cccs2)c(C)n1-c1ccccc1	87*	-136	-2	8	-2	5
CN1CCC(N(C)C(=O)c2cc(=O)c3ccccc3o2)CC1	-25	0	8	-6	5	1
COc1cc(C)c(CNc2cccc(C)c2)cc1C	29	1	8	22	1	-2
